# Measurements as given in ChEMBL document CHEMBL5308504, “Tm Shift (DSF) assay results for EUbOPEN Chemogenomics Library” (2023).
# Where “and” joins values, the source holds several entries; their conditions need not be identical. Identical values can stand only once.
# Biological target: T1, Transcription intermediary factor 1-alpha (Homo sapiens) (UniProt O15164)
# T1 sequence (whole entry): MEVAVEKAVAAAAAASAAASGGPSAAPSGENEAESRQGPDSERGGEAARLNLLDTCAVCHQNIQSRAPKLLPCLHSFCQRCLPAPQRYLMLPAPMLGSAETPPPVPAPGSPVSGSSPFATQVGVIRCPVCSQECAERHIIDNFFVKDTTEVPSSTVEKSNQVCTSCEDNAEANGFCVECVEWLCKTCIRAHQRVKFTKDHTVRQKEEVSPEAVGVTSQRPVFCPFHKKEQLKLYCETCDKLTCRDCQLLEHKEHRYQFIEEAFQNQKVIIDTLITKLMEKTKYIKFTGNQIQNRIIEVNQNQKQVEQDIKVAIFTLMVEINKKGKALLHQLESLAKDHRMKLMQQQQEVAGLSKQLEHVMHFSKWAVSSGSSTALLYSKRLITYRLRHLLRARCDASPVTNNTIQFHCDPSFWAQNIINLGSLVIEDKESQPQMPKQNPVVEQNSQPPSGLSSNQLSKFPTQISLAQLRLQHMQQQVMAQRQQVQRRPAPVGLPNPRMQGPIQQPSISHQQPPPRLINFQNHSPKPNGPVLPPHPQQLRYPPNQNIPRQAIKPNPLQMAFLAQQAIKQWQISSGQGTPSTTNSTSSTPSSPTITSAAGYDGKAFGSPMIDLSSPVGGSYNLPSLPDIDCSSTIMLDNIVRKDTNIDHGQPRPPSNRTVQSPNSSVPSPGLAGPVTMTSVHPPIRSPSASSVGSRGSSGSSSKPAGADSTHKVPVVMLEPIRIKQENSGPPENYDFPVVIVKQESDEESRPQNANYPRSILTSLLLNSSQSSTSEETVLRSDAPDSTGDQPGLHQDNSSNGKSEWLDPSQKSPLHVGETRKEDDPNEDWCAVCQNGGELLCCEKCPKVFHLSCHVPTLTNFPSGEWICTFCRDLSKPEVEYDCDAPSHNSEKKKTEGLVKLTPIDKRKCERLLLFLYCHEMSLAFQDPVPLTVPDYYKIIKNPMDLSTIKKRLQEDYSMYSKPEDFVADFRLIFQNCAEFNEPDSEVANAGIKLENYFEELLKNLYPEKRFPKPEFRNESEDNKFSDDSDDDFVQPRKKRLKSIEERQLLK
# Settings: Compound concentration 20.0 uM, Protein concentration 2.0 uM, Result type QC Liability
row,SMILES,ΔTm
1,CC(=O)N(CCN(C)C)c1ccc(N/C(=C2\C(=O)Nc3cc(Cl)ccc32)c2ccccc2)cn1,-4.13 °C
2,CCO[C@@H](Cc1ccc(OCCc2ccc(OS(C)(=O)=O)cc2)cc1)C(=O)O,-3.53 °C
3,C[C@@H]1CN(CC(=O)N2CC(C)(C)c3nc(CO)c(Cc4ccc(F)cc4)cc32)[C@@H](CN2CCOC[C@H]2C)CN1,-0.43 °C
4,C[C@@H]1COCCN1c1cc(=O)n2c(n1)N(Cc1cncc(Cl)c1)[C@H](C(F)(F)F)CC2,-0.61 °C
5,O=C(NCc1ccc(F)cc1)C1CCN(S(=O)(=O)c2cc(Cl)cc(Cl)c2)CC1,0.44 °C
6,COc1ccc(N(C(=O)Nc2c(C)cccc2C)c2cc(Nc3ccc(N4CCN(C)CC4)cc3)ncn2)c(OC)c1,0.7 °C
7,CN1CCCN(C(=O)c2cccc(-c3ccc(/C=C4/C(=O)Nc5ccc(Cl)cc54)o3)c2)CC1,-5.43 °C
8,CC(C(=O)Nc1cc(C#N)ccc1CCCC(=O)O)c1ccc(F)c2ccccc12 (centres undefined),-1.35 °C
9,Cc1ccc2c(NS(=O)(=O)c3ccccc3Cl)cccc2c1Oc1ncccc1-c1ccnc(N[C@H]2CCCNC2)n1,1.37 °C
10,CC(=O)N1CCC(c2ccc(C(=O)NC(=N)N)cc2C(F)(F)F)CC1,0.53 °C
11,O=C1NC(=NCc2cccs2)SC1=Cc1ccc2ncccc2c1,-1.13 °C
12,C[C@H](NC(=O)c1cc(Cl)ccc1Oc1ccc(F)cc1)c1ccc(C(=O)O)cc1,-0.34 °C
13,Cn1c(C2(NC(=O)c3ccc(NCC4CCCCC4)nc3)CCC2)nc2ccc(/C=C/C(=O)O)cc21,0.39 °C
14,Cc1cc(Cn2c(N3CC4(CNC4)C3)nc3c(N4CCN(C)CC4)cc(Cl)cc32)cc(C)c1F,-0.77 °C
15,C[S+](C)[O-],0 °C (2×) and -2.19 °C
16,Cc1ccc(NS(=O)(=O)c2ccc3c(c2)C2C=CCC2C(c2ccc(C(=O)O)cc2)N3)cc1C (centres undefined),-2.63 °C
17,N[C@@H]1CCCN(c2c(/C=C3\SC(=O)NC3=O)cccc2-c2ccccc2)C1,-2.28 °C
18,Cc1cc(NC(=O)c2cccc(NC(=O)/C=C/CN(C)C)c2)ccc1Nc1nccc(-c2cccnc2)n1,-1.44 °C
19,CCc1cc2c(cc1N1CCC(N3CCOCC3)CC1)C(C)(C)c1[nH]c3cc(C#N)ccc3c1C2=O,-0.86 °C
20,O=C(O)c1cc(-c2ccccc2)ccc1O,-1.78 °C

row,SMILES,ΔTm
1,CCCCCNC(=O)N1CCC(CN(Cc2ccc(Cl)cc2)Cc2ccc([N+](=O)[O-])s2)C1 (centres undefined),-3.43 °C
2,NCCCc1c(C(=O)O)[nH]c2ccc(C(=O)Nc3ccccc3)cc12,-4.02 °C
3,CC[C@@H](CO)Nc1nc(Nc2cccc(NC(=O)C(C)(C)C)c2)ncc1F,0.33 °C
4,C[C@@]1(Cc2ccc(C#N)cc2)C(=O)N(c2cc(Cl)cc(Cl)c2)c2ncc(C(=O)NC3(c4nc(C5CCC5)no4)CC3)n21,0.39 °C
5,CNC(=O)c1cccc(-c2ccc3c(N4CCOC[C@@H]4C)nc(N4CCOC[C@@H]4C)nc3n2)c1,-1.47 °C
6,Cc1cc(OCCC(C)(C)O)cc(C)c1-c1ccc(F)c2c1CC[C@H]2Oc1ccc2c(c1)OC[C@H]2CC(=O)O,-2.29 °C
7,COC1(C#Cc2ccc(Cl)c(-c3ncc4c(n3)-c3sc(NC(C)=O)nc3CC4)c2)CCN(C)CC1,-3.35 °C
8,COc1ccc(Br)cc1S(=O)(=O)NC(=O)/C=C/c1cc(Cl)ccc1Cc1ccc2ccccc2c1,-0.55 °C
9,O=C(Nc1cccc(C(F)(F)F)c1)c1cccc(-n2cc(-c3ccco3)nn2)c1,-0.66 °C
10,Fc1ccc(Cl)cc1-c1nc(Nc2ccncc2)c2nccnc2n1,-1.86 °C
11,CCOC(=O)c1cc2cc(-c3cc(C(=O)NCc4ccc(C(=O)O)cc4)nn3C)ccc2[nH]1,0.44 °C
12,COCCN1CCN(CCn2ccc(Nc3ncc4c(n3)-c3c(nn(C)c3-c3ccccc3)C[C@H]4C)n2)CC1,-2.88 °C
13,CC[C@H](NC(=O)[C@H](C)NC)C(=O)N1C[C@@H](O)C[C@H]1Cc1c(-c2[nH]c3cc(F)ccc3c2C[C@@H]2C[C@H](O)CN2C(=O)[C@H](CC)NC(=O)[C@H](C)NC)[nH]c2cc(F)ccc12,-3.97 °C
14,O=C(O)Cc1cc(I)c(Oc2ccc(O)c(I)c2)c(I)c1,-2.6 °C
15,CNC(=O)c1ccc2c(c1)NC(=O)/C2=C(\Nc1ccc(CN2CCCCC2)cc1)c1ccccc1,-3 °C
16,COC(=O)c1sccc1S(=O)(=O)Nc1ccc(Nc2ccccc2)cc1OC,0.59 °C
17,CCCCC[C@H](O)/C=C/[C@H]1[C@H](O)CC(=O)[C@@H]1CCCCCCC(=O)O,0.28 °C
18,CC(C)(C#Cc1ccc(NC(=O)COc2ccccc2C(=O)c2ccccc2)c(Cl)c1)C(=O)O,0.79 °C
19,CN[C@@H](C)C(=O)N[C@H]1CN(C(=O)CC(C)C)CC[C@H]2CC[C@@H](C(=O)NC(c3ccccc3)c3ccccc3)N2C1=O,-2.26 °C
